We go through 16 compounds from PubChem BioAssay (EPA / NIEHS).

Assay [1] can be described thus: BSK_SAg_PBMCCytotoxicity: PBMC Cytotoxicity Assessment in the BioMAP Diversity Plus: SAg Assay (AID 2283093).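 Also: PBMC viability measured as Alamar Blue reduction fluorescence at 546/580 nm; fitted both ways against DMSO so a hit may be loss or gain of signal.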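 As to AC50: PBMC superantigen activated with SEB plus TSST-1 one hour after compound addition.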 To be noted: primary human HUVEC with PBMC. An outline of the steps: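 Human umbilical vein endothelial cells co-cultured with PBMC; PBMC (75,000/well) pre-treated with compound 1 h, then activated with SEB and TSST-1 (20 ng/mL final each) for 90 h. Alamar Blue added 6 h, fluorescence 546/580 nm; bidirectional fit versus DMSO.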

Read-out in assay [2]: Interleukin-8 (IL8), CXCL8 (gene 3576)
The assay is described as follows: BSK_SAg_IL8: BioMAP Diversity Plus: SAg Assay for Interleukin-8 (IL8) Biomarker Activity (AID 2283094). To be noted: primary human HUVEC with PBMC; actives raise or lower the signal. An outline of the steps: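 Human umbilical vein endothelial cells co-cultured with PBMC, stimulated with superantigen; IL-8 measured by ELISA 24 h after chemical dosing. Bidirectional fitting versus DMSO; SRB staining in parallel cultures tracks cytotoxicity.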

Assay [3] is described as follows: BSK_SAg_SRB: Viability Assessment in the BioMAP Diversity Plus: SAg Assay (AID 2283096).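 Also: cells read one day after compound addition; hits may be either gain or loss of signal compared with DMSO.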 To be noted: primary human HUVEC with PBMC. An outline of the steps: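 Endothelial/PBMC primary human co-culture; compound 24 h; fix 10% TCA, stain 0.1% SRB, A560; protein content as cytotoxicity proxy; bidirectional curve fit, DMSO = baseline.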
Assay [4] addresses human CYP2A6, CYP2A6 (gene 1548) (UniProt P11509). Nature of the assay: NVS_ADME_hCYP2A6: NovaScreen (NVS) CYP450-related Enzyme Activity (ADME) Assay for human CYP2A6 (AID 2283099; active = hit-call score of the fitted dose curve at least 0.9, where 1 is the maximum). In a few lines: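 Cell-free fluorescence readout of recombinant human CYP2A6 expressed in insect cells, read 0.5 h after dosing; loss of signal versus acetonitrile negative control. Primary screen in duplicate at 10 uM; actives re-run in concentration-response up to 20 uM.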

The target in assay [5] is human CYP19A1, CYP19A1 (gene 1588) (UniProt P11511). Nature of the assay: NVS_ADME_hCYP19A1: NovaScreen (NVS) CYP450-related Enzyme Activity (ADME) Assay for human CYP19A1 (AID 2283098; active = hit-call score of the fitted dose curve at least 0.9, where 1 is the maximum). In a few lines:
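Cell-free enzyme assay with recombinant protein and a specific fluorogenic substrate, read by fluorescence intensity 0.5 h after dosing. Primary screen ran in duplicate at 10 uM; actives were retested in concentration series. Loss of signal versus acetonitrile baseline.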

Assay [6] addresses human CYP2B6, CYP2B6 (gene 1555) (UniProt P20813). The assay is described as follows: NVS_ADME_hCYP2B6: NovaScreen (NVS) CYP450-related Enzyme Activity (ADME) Assay for human CYP2B6 (AID 2283101; active = hit-call score of the fitted dose curve at least 0.9, where 1 is the maximum). An outline of the steps:
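Recombinant protein, specific fluorescent substrate, read at 1 h post-dosing. Primary: single 10 uM, duplicate; follow-up: concentration series. Activity = signal loss vs acetonitrile baseline, with positive and negative controls on every plate.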

The target in assay [7] is human CYP1A2, CYP1A2 (gene 1544) (UniProt P05177). Nature of the assay: NVS_ADME_hCYP1A2: NovaScreen (NVS) CYP450-related Enzyme Activity (ADME) Assay for human CYP1A2 (AID 2283102; active = hit-call score of the fitted dose curve at least 0.9, where 1 is the maximum;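 also: potency for inhibition since loss of fluorescence marks reduced CYP1A2 activity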). In a few lines: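 Cell-free recombinant human CYP1A2 expressed in insect cells, with fluorogenic substrate; fluorescence intensity read 0.5 h after dosing. Loss of signal relative to acetonitrile baseline scored. Primary screen in duplicate at 10 uM; actives retested in concentration series.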

The target of assay [8] is human CYP2D6, CYP2D6 (gene 1565) (UniProt P10635). The assay is described as follows: NVS_ADME_hCYP2D6: NovaScreen (NVS) CYP450-related Enzyme Activity (ADME) Assay for human CYP2D6 (AID 2283107; active = hit-call score of the fitted dose curve at least 0.9, where 1 is the maximum). An outline of the steps: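 Cell-free assay using recombinant enzyme expressed in insect cells, with fluorescence-intensity readout of enzyme activity 1 hour after chemical dosing. Loss of signal versus acetonitrile negative control indicates inhibition. Primary screen ran in duplicate at 10 uM; actives were retested in concentration series.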

Assay [9] deals with human CYP1A1, CYP1A1 (gene 1543) (UniProt P04798). Nature of the assay: NVS_ADME_hCYP1A1: NovaScreen (NVS) CYP450-related Enzyme Activity (ADME) Assay for human CYP1A1 (AID 2283100; active = hit-call score of the fitted dose curve at least 0.9, where 1 is the maximum). An outline of the steps: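 Cell-free fluorescence assay of recombinant human CYP1A1 activity with a specific substrate, read 1 h after dosing. Compounds were screened in duplicate at 10 uM, then hits tested in concentration-response up to 20 uM; acetonitrile served as baseline.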

SMILES strings stand for the structures. Inconclusive results are not listed. Calls of active or inactive are those of the source. The calls were made as follows, unless noted: active = hit-call score of the fitted dose curve at least 0.9, where 1 is the maximum; inactive = score below 0.9.

Chain of human CYP1A2, CYP1A2 (gene 1544) (P05177 whole entry, looked up): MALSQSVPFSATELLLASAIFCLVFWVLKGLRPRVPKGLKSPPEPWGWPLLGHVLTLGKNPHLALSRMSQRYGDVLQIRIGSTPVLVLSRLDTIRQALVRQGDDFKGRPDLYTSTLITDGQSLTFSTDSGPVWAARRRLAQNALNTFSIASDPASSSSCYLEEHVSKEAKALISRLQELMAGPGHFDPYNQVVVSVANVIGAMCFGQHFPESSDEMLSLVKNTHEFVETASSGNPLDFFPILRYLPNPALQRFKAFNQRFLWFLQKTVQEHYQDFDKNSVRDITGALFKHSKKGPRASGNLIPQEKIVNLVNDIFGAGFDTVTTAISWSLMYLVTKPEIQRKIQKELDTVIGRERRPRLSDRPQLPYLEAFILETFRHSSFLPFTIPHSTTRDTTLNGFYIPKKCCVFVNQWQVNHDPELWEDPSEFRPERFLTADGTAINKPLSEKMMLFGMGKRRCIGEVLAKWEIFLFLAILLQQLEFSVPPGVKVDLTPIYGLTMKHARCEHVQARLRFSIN
Chain of human CYP2B6, CYP2B6 (gene 1555) (P20813 whole entry, looked up): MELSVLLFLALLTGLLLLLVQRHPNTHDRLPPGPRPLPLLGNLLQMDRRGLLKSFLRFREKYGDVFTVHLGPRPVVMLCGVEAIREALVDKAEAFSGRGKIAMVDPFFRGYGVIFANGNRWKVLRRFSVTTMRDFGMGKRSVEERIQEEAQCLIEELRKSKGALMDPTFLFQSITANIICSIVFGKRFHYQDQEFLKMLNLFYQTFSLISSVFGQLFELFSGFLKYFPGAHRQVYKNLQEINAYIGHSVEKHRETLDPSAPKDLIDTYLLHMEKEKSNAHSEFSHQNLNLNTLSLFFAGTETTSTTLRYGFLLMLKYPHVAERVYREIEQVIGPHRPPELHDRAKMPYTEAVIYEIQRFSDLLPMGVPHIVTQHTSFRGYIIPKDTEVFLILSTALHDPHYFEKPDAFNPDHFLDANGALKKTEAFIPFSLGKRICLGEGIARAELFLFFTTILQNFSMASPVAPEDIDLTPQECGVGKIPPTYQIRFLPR
Chain of human CYP19A1, CYP19A1 (gene 1588) (P11511 whole entry, looked up): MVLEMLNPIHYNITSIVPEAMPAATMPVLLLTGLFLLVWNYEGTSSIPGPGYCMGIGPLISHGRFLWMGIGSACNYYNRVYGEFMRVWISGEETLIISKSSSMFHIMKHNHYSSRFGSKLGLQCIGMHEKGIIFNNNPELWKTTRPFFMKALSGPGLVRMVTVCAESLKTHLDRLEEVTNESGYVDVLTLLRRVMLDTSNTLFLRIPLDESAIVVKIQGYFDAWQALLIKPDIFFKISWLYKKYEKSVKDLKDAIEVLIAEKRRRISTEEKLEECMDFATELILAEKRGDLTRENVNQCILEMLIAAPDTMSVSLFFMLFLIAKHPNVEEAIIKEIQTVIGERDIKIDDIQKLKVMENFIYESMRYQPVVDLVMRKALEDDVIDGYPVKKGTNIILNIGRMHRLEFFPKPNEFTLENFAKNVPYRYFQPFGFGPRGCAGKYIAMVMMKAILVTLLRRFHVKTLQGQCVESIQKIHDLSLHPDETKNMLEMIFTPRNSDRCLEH
Chain of human CYP2D6, CYP2D6 (gene 1565) (P10635 whole entry, looked up): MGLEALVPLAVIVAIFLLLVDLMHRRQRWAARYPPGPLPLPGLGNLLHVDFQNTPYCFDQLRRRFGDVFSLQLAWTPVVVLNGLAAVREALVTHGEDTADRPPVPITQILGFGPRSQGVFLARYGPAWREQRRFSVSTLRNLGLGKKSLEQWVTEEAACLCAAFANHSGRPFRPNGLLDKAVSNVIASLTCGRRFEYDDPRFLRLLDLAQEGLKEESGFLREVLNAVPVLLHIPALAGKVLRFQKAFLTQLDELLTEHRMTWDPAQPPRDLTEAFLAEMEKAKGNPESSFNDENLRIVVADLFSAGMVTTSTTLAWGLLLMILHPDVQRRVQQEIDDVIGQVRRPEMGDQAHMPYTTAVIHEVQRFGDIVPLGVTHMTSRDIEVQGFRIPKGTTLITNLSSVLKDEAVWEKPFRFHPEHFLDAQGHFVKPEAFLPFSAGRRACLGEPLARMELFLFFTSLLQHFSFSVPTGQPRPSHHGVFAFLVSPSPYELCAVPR
Chain of human CYP2A6, CYP2A6 (gene 1548) (P11509 whole entry, looked up): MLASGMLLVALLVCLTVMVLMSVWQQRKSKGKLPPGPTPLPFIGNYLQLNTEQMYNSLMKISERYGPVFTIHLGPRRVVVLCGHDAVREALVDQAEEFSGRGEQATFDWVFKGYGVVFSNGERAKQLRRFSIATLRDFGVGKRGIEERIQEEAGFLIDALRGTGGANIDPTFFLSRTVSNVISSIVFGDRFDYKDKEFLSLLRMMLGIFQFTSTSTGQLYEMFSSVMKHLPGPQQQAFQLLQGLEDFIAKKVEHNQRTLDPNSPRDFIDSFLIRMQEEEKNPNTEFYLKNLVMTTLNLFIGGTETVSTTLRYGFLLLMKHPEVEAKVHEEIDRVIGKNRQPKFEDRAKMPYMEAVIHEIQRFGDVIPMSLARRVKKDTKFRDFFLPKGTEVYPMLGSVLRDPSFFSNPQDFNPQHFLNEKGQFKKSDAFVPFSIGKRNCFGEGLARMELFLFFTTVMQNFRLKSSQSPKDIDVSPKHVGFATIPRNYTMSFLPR
Chain of human CYP1A1, CYP1A1 (gene 1543) (P04798 whole entry, looked up): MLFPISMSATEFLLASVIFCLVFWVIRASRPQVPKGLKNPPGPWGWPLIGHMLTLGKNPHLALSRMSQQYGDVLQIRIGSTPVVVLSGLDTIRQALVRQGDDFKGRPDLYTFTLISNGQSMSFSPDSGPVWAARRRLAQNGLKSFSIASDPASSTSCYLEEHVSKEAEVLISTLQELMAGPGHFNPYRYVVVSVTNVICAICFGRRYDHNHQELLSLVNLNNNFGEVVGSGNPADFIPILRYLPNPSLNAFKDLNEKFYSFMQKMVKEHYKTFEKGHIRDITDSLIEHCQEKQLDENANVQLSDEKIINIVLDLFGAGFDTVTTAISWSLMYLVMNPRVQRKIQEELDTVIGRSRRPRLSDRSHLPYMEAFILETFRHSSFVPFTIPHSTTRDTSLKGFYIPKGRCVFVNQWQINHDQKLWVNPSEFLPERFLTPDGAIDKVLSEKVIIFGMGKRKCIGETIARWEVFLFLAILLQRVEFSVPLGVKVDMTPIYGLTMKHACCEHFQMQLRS

Take `CC[C@H](NC(=O)c1cc(F)ccc1NS(=O)(=O)c1cccc2cccnc12)c1ccccc1`: the result in assay [1], in assay [3] and in [4] was inactive. In addition, in assay [2], the half-maximal activity concentration (AC50) was 8.99 µM (active).
In the case of `CCCCOC(=O)CC(CC(=O)OCCCC)(OC(C)=O)C(=O)OCCCC`, the result in assay [1], in assay [2] and in assay [3] was inactive.
Take `CCCCCCCCOc1ccc(C(=O)c2ccccc2)c(O)c1`: the result in [1], in assay [2] and in assay [5] was inactive. Further, the half-maximal activity concentration (AC50) in [3] is 30.4 µM (active).
Consider `Cc1ncc(CO)c(CO)c1O`, for which the outcome in assay [1], in assay [2] and in assay [3] was inactive.
As for `CO[C@H]1/C=C/O[C@@]2(C)Oc3c(C)c(O)c4c(O)c(c(/C=N/N5CCN(C)CC5)c(O)c4c3C2=O)NC(=O)/C(C)=C\C=C\[C@H](C)[C@H](O)[C@@H](C)[C@@H](O)[C@@H](C)[C@H](OC(C)=O)[C@@H]1C`, the AC50 in [1] is 9.8 µM (active). For the same compound, the outcome in assay [2] and in [3] was inactive.
Regarding `NC(=O)c1nc(-c2cccc(-c3cc(F)ccc3OCC(F)(F)C(F)(F)F)c2)n[nH]1`, the AC50 in assay [1] was 35.7 µM (active); in assay [2] it was 18.2 µM (active); in assay [3], 32.7 µM (active).
Take `O=c1ccc2ccccc2o1`: the outcome in assay [1], in assay [2] and in assay [3] was inactive.
With `CCCCCCCCOC(=O)c1cc(O)c(O)c(O)c1`, the AC50 was 27.7 µM (active) in assay [1]; 11.5 µM (active) in assay [2]; 24.8 µM (active) in [3]; 10.1 µM (active) in assay [6]; 4.26 µM (active) in [7]; 10.1 µM (active) in assay [8].
For the compound `OC12N=C(c3ccccc3)SC1Cc1cc(Cl)ccc12` (stereo unspecified), the figures for the concentration at half-maximal activity (AC50) in assay [1], in assay [6] and in assay [7] were 28.6 µM (active), 3.9 µM (active) and 0.814 µM (active), respectively. The outcome in [2] and in assay [3] was inactive.
With `Cc1cc2c(cc1C(F)(F)F)N(C(=O)Nc1ccc(Oc3cccnc3C)nc1)CC2`, the result in [1], in assay [2] and in assay [3] was inactive.
In the case of `OCCO`, the outcome in [1], in [2], in [3] and in assay [5] was inactive.
On to `CN(C[C@@H](CC[N+]12CCC(C3CCCCC3)(CC1)CC2)c1ccc(Cl)c(Cl)c1)C(=O)c1cc(C(F)(F)F)cc(C(F)(F)F)c1`, for which the concentration at half-maximal activity (AC50) in [1] was 9.71 µM (active); in [2], 13.9 µM (active); in [3], 26.9 µM (active); in assay [9] it was 14.8 µM (active).
On to `CC(C)(C)c1cc(/C=C2\SC(N)=NC2=O)cc(C(C)(C)C)c1O`, for which the figures for the AC50 in [1], in assay [2] and in assay [3] were 11.1 µM (active), 8.74 µM (active) and 26.6 µM (active), respectively.
Regarding `CCCCOC(=O)c1ccc(O)cc1`, the result in assay [1], in assay [2] and in assay [3] was inactive. Moreover, the AC50 in assay [6] was 4.55 µM (active); in [7], 2.4 µM (active); in assay [8], 4.89 µM (active).
`CC(=O)N1CCN(c2ccc(OC[C@H]3CO[C@](Cn4ccnc4)(c4ccc(Cl)cc4Cl)O3)cc2)CC1`: the AC50 in [1] is 33 µM (active); in assay [2], 26.5 µM (active); in assay [3], 24.7 µM (active).
With `O=C(OCCCCCCOC(=O)c1ccccc1)c1ccccc1`, the result in assay [1], in [2] and in assay [3] was inactive. In addition, in [7], the half-maximal activity concentration (AC50) is 5.42 µM (active).
